# Measurements reported in the supplement of paper PMC10037445.
# Several values for one entry are separate records, joined by “and”; a condition that tells them apart may be missing. Identical values can stand only once. The full ranking holds about 2,900 compounds; the median of “IRF Lucia reporter activity, fold change vs agonist alone” is about 0.9, and the highest 2% start at about 2.8. The list comes from a sample in which the highest values are over-represented; it also holds similar structures and randomly drawn compounds.
# How the values were obtained:
# RAW-Dual [1] = experiment: IRF Lucia reporter activity, fold change vs agonist alone; cytotoxicity flag (confluency mask): not cytotoxic; higher = enhanced IRF activity
# Method in brief: (§1)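 Reporter activity is given as fold change relative to agonist-alone wells. To measure it, 50 nL of library stock was pin-tooled onto RAW-Dual macrophages (50,000 cells/well, DMEM, 384-well plates), a PRR agonist followed 1 h later, and cells stayed at 37 °C, 5% CO2. Twenty hours on, supernatant was assayed for IRF (QuantiLuc luminescence) and NF-κB (QuantiBlue, 620 nm absorbance), and wells under 70% of agonist-control IncuCyte confluency in both mask sets were marked cytotoxic.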
# RAW-Dual [2] = experiment: IRF Lucia reporter activity, fold change vs agonist alone; higher = enhanced IRF activity; settings: agonist: MPLA (TLR4) […]
# Method in brief: as §1
# RAW-Dual [3] = experiment: IRF Lucia reporter activity, fold change vs agonist alone; cytotoxicity flag (confluency mask): cytotoxic (confluency <70% of control); higher = enhanced IRF activity
# Method in brief: as §1
# [4] = agonist: 3'3'-cGAMP (STING) 10 ug/mL
# [5] = library stock concentration (final ~1000-fold dilution): 10 mM, cytotoxicity flag (confluency mask): not cytotoxic
smiles,measurement,setting,value
COc1ccc(C2OCC3C(c4ccc(OC)c(OC)c4)OCC23)cc1OC (stereo not drawn) (library stock concentration (final ~1000-fold dilution): 10 mM),IRF Lucia reporter activity,RAW-Dual [1]; [4],1.35
same,IRF Lucia reporter activity,RAW-Dual [1]; agonist: LPS (TLR4) 0.1 ug/mL,0.899
O=C(C=Cc1ccc(O)cc1)c1ccc(O)cc1O (library stock concentration (final ~1000-fold dilution): 10 mM),IRF Lucia reporter activity,RAW-Dual [1]; [4],0.252
same,IRF Lucia reporter activity,RAW-Dual [1]; agonist: LPS (TLR4) 0.1 ug/mL,0.535
COC(=O)C1=C(C)NC(C)=C(C(=O)OCCN(C)Cc2ccccc2)C1c1cccc([N+](=O)[O-])c1.Cl (stereo not drawn) (library stock concentration (final ~1000-fold dilution): 10 mM),IRF Lucia reporter activity,RAW-Dual [1]; [4],0.3
same,IRF Lucia reporter activity,RAW-Dual [1]; agonist: LPS (TLR4) 0.1 ug/mL,1.4
COC(=O)C1=C(C)NC(C)=C(C(=O)OC(C)(C)CN(C)CCC(c2ccccc2)c2ccccc2)C1c1cccc([N+](=O)[O-])c1 (stereo not drawn) (library stock concentration (final ~1000-fold dilution): 10 mM),IRF Lucia reporter activity,RAW-Dual [1]; [4],0.134
same,IRF Lucia reporter activity,RAW-Dual [1]; agonist: LPS (TLR4) 0.1 ug/mL,1.96
COC(=O)C1=C(C)NC(C)=C(C(=O)OCCN(C)Cc2ccccc2)C1c1cccc([N+](=O)[O-])c1.Cl (stereo not drawn),IRF Lucia reporter activity,RAW-Dual [2]; [5],1.12
COC(=O)C1=C(C)NC(C)=C(C(=O)OC(C)(C)CN(C)CCC(c2ccccc2)c2ccccc2)C1c1cccc([N+](=O)[O-])c1 (stereo not drawn),IRF Lucia reporter activity,RAW-Dual [2]; [5],2.39
COC(=O)C1=C(C)NC(C)=C(C(=O)OC(C)(C)CN(C)CCC(c2ccccc2)c2ccccc2)C1c1cccc([N+](=O)[O-])c1.Cl (stereo not drawn) (library stock concentration (final ~1000-fold dilution): 10 mM),IRF Lucia reporter activity,RAW-Dual [1]; [4],0.139
same,IRF Lucia reporter activity,RAW-Dual [1]; agonist: LPS (TLR4) 0.1 ug/mL,3.23
COC(=O)C1=C(C)NC(C)=C(C(=O)OC(C)(C)CN(C)CCC(c2ccccc2)c2ccccc2)C1c1cccc([N+](=O)[O-])c1.Cl (stereo not drawn),IRF Lucia reporter activity,RAW-Dual [2]; [5],2.1
COC(=O)c1ccc(O)c(NC(=O)COc2ccc(C34CC5CC(CC(C5)C3)C4)cc2)c1 (library stock concentration (final ~1000-fold dilution): 10 mM),IRF Lucia reporter activity,RAW-Dual [1]; [4],0.925
same,IRF Lucia reporter activity,RAW-Dual [1]; agonist: LPS (TLR4) 0.1 ug/mL,1.14
CC(C)Cc1ccc([C@@H](C)C(=O)O)cc1 (library stock concentration (final ~1000-fold dilution): 10 mM),IRF Lucia reporter activity,RAW-Dual [1]; [4],0.953
same,IRF Lucia reporter activity,RAW-Dual [1]; agonist: LPS (TLR4) 0.1 ug/mL,1.08
CCC(C)C(=O)OC1CC(C)C=C2C=CC(C)C(CCC3CC(O)CC(=O)O3)C21 (stereo not drawn),IRF Lucia reporter activity,RAW-Dual [2]; [5],0.744
CCC(C)C(=O)OC1CC(C)C=C2C=CC(C)C(CCC3CC(O)CC(=O)O3)C21 (stereo not drawn) (library stock concentration (final ~1000-fold dilution): 10 mM),IRF Lucia reporter activity,RAW-Dual [1]; [4],0.497
same,IRF Lucia reporter activity,RAW-Dual [1]; agonist: LPS (TLR4) 0.1 ug/mL,0.764
Cc1cc(C)c(Nc2ccnc(Nc3ccc(C#N)cc3)n2)c(C)c1 (library stock concentration (final ~1000-fold dilution): 10 mM),IRF Lucia reporter activity,RAW-Dual [3]; [4],0.691
same,IRF Lucia reporter activity,RAW-Dual [3]; agonist: LPS (TLR4) 0.1 ug/mL,0.81
Cc1cc(C)c(Nc2ccnc(Nc3ccc(C#N)cc3)n2)c(C)c1,IRF Lucia reporter activity,"RAW-Dual [2]; library stock concentration (final ~1000-fold dilution): 10 mM, cytotoxicity flag (confluency mask): cytotoxic (confluency <70% of control)",1.7
Cc1cc(C#N)cc(C)c1Oc1nc(Nc2ccc(C#N)cc2)nc(N)c1Br (library stock concentration (final ~1000-fold dilution): 10 mM),IRF Lucia reporter activity,RAW-Dual [1]; [4],1.09
same,IRF Lucia reporter activity,RAW-Dual [1]; agonist: LPS (TLR4) 0.1 ug/mL,2.87
Cc1cc(/C=C/C#N)cc(C)c1Nc1ccnc(Nc2ccc(C#N)cc2)n1 (library stock concentration (final ~1000-fold dilution): 10 mM),IRF Lucia reporter activity,RAW-Dual [1]; [4],0.03
same,IRF Lucia reporter activity,RAW-Dual [1]; agonist: LPS (TLR4) 0.1 ug/mL,0.489
Cc1cc(C#N)cc(C)c1Oc1nc(Nc2ccc(C#N)cc2)nc(N)c1Br,IRF Lucia reporter activity,RAW-Dual [2]; [5],2.4
Cc1cc(/C=C/C#N)cc(C)c1Nc1ccnc(Nc2ccc(C#N)cc2)n1,IRF Lucia reporter activity,RAW-Dual [2]; [5],0.64
CC1CNc2c(cccc2S(=O)(=O)NC(CCCNC(=N)N)C(=O)N2CCC(C)CC2C(=O)O)C1 (stereo not drawn),IRF Lucia reporter activity,RAW-Dual [2]; [5],0.948
CC1CNc2c(cccc2S(=O)(=O)NC(CCCNC(=N)N)C(=O)N2CCC(C)CC2C(=O)O)C1 (stereo not drawn) (library stock concentration (final ~1000-fold dilution): 10 mM),IRF Lucia reporter activity,RAW-Dual [1]; [4],1.01
same,IRF Lucia reporter activity,RAW-Dual [1]; agonist: LPS (TLR4) 0.1 ug/mL,0.919
O=C(O)c1cc(I)ccc1NC(=O)C(Cc1ccccc1)NCc1ccccc1 (stereo not drawn) (library stock concentration (final ~1000-fold dilution): 10 mM),IRF Lucia reporter activity,RAW-Dual [1]; [4],1.17
same,IRF Lucia reporter activity,RAW-Dual [1]; agonist: LPS (TLR4) 0.1 ug/mL,1.41
O=C(O)c1cc(I)ccc1NC(=O)C(Cc1ccccc1)NCc1ccccc1 (stereo not drawn),IRF Lucia reporter activity,RAW-Dual [2]; [5],1.05
Nc1nc2[nH]cc(CCc3ccc(C(=O)NC(CCC(=O)O)C(=O)O)cc3)c2c(=O)[nH]1 (stereo not drawn) (library stock concentration (final ~1000-fold dilution): 10 mM water),IRF Lucia reporter activity,RAW-Dual [1]; [4],1.15 and 0.82
same,IRF Lucia reporter activity,RAW-Dual [1]; agonist: LPS (TLR4) 0.1 ug/mL,0.998 and 0.771
Nc1nc2[nH]cc(CCc3ccc(C(=O)NC(CCC(=O)O)C(=O)O)cc3)c2c(=O)[nH]1 (stereo not drawn),IRF Lucia reporter activity,"RAW-Dual [2]; library stock concentration (final ~1000-fold dilution): 10 mM water, cytotoxicity flag (confluency mask): not cytotoxic",1.12
